Measured values published in PubChem BioAssay (NCATS).
Results filed as inconclusive are left out. Calls of active or inactive are those of the source. Calls come from the whole dose curve; as a rule, active = well fitted cell-killing curve with a large enough effect; inconclusive = small, poorly fitted or top-dose-only effect, or effect the other way; inactive = no such curve, though single readings can be large or run the other way.

Test: Quantitative High-Throughput drug screen in 47 multiple myeloma cell lines against the NCATS MIPE library collection: XG1_PLB cell viability assay (AID 1919866); note: nearly all actives have a fitted effect of over 35% in size
Details: CellTiter-Glo ATP, 48 h; series mostly up to 45.8 µM
From the text: PI: Beverly A. Mock Ph.D.
Laboratory of Cancer Biology and Genetics,
Center for Cancer Research, National Cancer Institute,
National Institute of Health, Bethesda, Maryland
Drug resistance and disease progression are common in multiple myeloma (MM) patients, underscoring the need for new therapeutic combinations. […] We hypothesized that effective combinations would reduce MYC expression and enhance p16 activity. […] These preclinical data identify potentially useful drug combinations for evaluation in drug-resistant MM and reveal potential mechanisms of combined drug sensitivity.
Described herein is the primary MIPE qHTS used to cherrypick compounds. Validated compounds were then further tested for potential synergistic activiy.
[1] Peat TJ, Gaikwad SM, Dubois W, Gyabaah-Kessie N, Zhang S, Gorjifard S, Phyo Z, Andres M, Hughitt VK, Simpson RM, Miller MA, Girvin AT, Taylor A, Williams D, D'Antonio N, Zhang Y, Rajagopalan A, Flietner E, Wilson K, Zhang X, Shinn P, Klumpp-Thomas C, McKnight C, Itkin Z, Chen L, Kazandijian D, Zhang J, Michalowski AM, Simmons JK, Keats J, Thomas CJ, Mock BA. Drug combinations identified by high-throughput screening promote cell cycle transition and upregulate Smad pathways in myeloma. Cancer Lett. 2023 Aug 1;568:216284. doi: 10.1016/j.canlet.2023.216284. Epub 2023 Jun 24. PMID: 37356470; PMCID: PMC10408729.
SEQUENCE No. (e.g., 1, 2, 3, etc.); […] (e.g., Cells, Incubation, Reagent, etc.); VALUE and DESCRIPTION.
1; Cells; 5 uL; white, solid bottom 1536-well Greiner assay plate.
2; Compounds; 23 nL; Kalypsis pin tool (Wako USA) equipped with a 1536-well pin head to transfer to the assay plates.
3; Incubation; 48 hours; 37C incubation.
4; Reagent;5uL; CellTiter Glo (Promega).
5; Detector; 425V; Luminescence; Viewlux PerkinElmer.
NOTES (numbers refer to Sequence numbers above)
1. The cell-based screening methods employed in this study were like those previously published. Briefly, the corresponding myeloma cell lines were screened in 1,536-well plates with 500 cells, 5-uL per well for inhibition of cell viability (assessed by measuring ATP levels with CellTiterGlo).
2. NCATS MIPE 4.0 library of approved and investigational drugs were added using the Kalypsis pin tool. Wells treated with DMSO only for 100% viability and media only for 0% viability were used as controls.
3. The assay plates were covered and incubated for 48 hours in a 37C, 5% CO2 incubator with controlled humidity.
4. After 48 hours, CellTilter-GloTM luminescent substrate mix (Promega) reagent was added to the assay plate and plates we incubated for 5 min at room temperature.
5. Signal was measured as median relative luminescence units on a ViewLux (PerkinElmer) multiplate reader.
[1] Heske CM, Davis MI, Baumgart JT, Wilson K, Gormally MV, Chen L, Zhang X, Ceribelli M, Duveau DY, Guha R, Ferrer M, Arnaldez FI, Ji J, Tran HL, Zhang Y, Mendoza A, Helman LJ, Thomas CJ. Matrix Screen Identifies Synergistic Combination of PARP Inhibitors and Nicotinamide Phosphoribosyltransferase (NAMPT) Inhibitors in Ewing Sarcoma. Clin Cancer Res. 2017 Dec 1;23(23):7301-7311. doi: 10.1158/1078-0432.CCR-17-1121. Epub 2017 Sep 12. PMID: 28899971; PMCID: PMC6636827.
Potency is the fitted concentration of half-maximal effect.

| SMILES | Potency |
| --- | --- |
| Cn1cc(C2=C(c3cn(C4CCN(Cc5ccccn5)CC4)c4ccccc34)C(=O)NC2=O)c2ccccc21 | 5260 nM (active) |
| CN(C)CCc1ccc(O)cc1 | inactive |
| CNC(=O)c1ccc(N2C(=S)N(c3ccc(C#N)c(C(F)(F)F)c3)C(=O)C23CCC3)cc1F | 1320 nM (active) |
| COC[C@@H](NC(C)=O)C(=O)NCc1ccccc1 | inactive |
| CCCC(C)(COC(N)=O)COC(=O)NC(C)C (centres undefined) | inactive |
| CN(C)[C@@H]1C(=O)C(C(N)=O)=C(O)[C@@]2(O)C(=O)C3=C(O)c4c(O)cccc4[C@@](C)(O)[C@H]3C[C@@H]12 | inactive |
| Cn1c(CCCC(=O)O)nc2cc(N(CCCl)CCCl)ccc21 | 14800 nM (active) |
| COc1ccc2c(c1OC)CN1CCc3cc4c(cc3C1C2)OCO4 (centres undefined) | 14800 nM (active) |
| CN(C)CCN(C)CCc1ccc(Cl)c(Cl)c1 | inactive |
| CC(O)(CS(=O)(=O)c1ccc(F)cc1)C(=O)Nc1ccc(C#N)c(C(F)(F)F)c1 (centres undefined) | 166 nM (active) |
| O=C1CC[C@@]2(O)[C@H]3Cc4ccc(O)c5c4[C@@]2(CCN3CC2CC2)[C@H]1O5 | inactive |
| Fc1ccc(C(OCCN2CCN(CCCc3ccccc3)CC2)c2ccc(F)cc2)cc1 | 7430 nM (active) |
| COC[C@H]1OC(=O)c2coc3c2[C@@]1(C)C1=C(C3=O)C2CCC(=O)[C@@]2(C)C[C@H]1OC(C)=O (some centres undefined) | 1480 nM (active) |
| CNCC(O)c1ccc(O)cc1 (centres undefined) | inactive |
| Cc1sc2c(c1C)C(c1ccc(Cl)cc1)=N[C@@H](CC(=O)OC(C)(C)C)c1nnc(C)n1-2 | 187 nM (active) |
| C#CCN(C)[C@H](C)Cc1ccccc1 | inactive |
| COc1ccc(C(=O)c2c(C)n(CCN3CCOCC3)c3ccccc23)cc1 | inactive |
| CN1CCN(C(=O)O[C@H]2c3nccnc3C(=O)N2c2ccc(Cl)cn2)CC1 | inactive |
| C=C(C)[C@H]1Cc2c(ccc3c2O[C@@H]2COc4cc(OC)c(OC)cc4[C@@H]2C3=O)O1 | 264 nM (active) |
| C[C@@H]1O[C@@H](O[C@H]2C[C@@H](O)[C@]3(CO)[C@H]4[C@H](O)C[C@]5(C)[C@@H](C6=CC(=O)OC6)CC[C@]5(O)[C@@H]4CC[C@]3(O)C2)[C@H](O)[C@H](O)[C@H]1O | 7.4 nM (active) |
| CC1=C2C[C@@H]3[C@@H](CC=C4C[C@@H](O)CC[C@@]43C)[C@@H]2CC[C@]12O[C@H]1C[C@H](C)CN[C@H]1[C@H]2C | inactive |
| N[C@@H](Cc1ccc(N(CCCl)CCCl)cc1)C(=O)O | 7430 nM (active) |
| O=C(O)C(=O)c1cn(Cc2ccccc2)c2ccc(-c3ccc(OC(F)(F)F)cc3)cc12 | 9350 nM (active) |
| C[C@@H]1[C@@H](CC(C[C@H]2O[C@@H]3O[C@]4(C)CC[C@@H]5[C@H](C)CC[C@@H]([C@H]2C)[C@@]35OO4)C[S+](=O)([O-])c2ccc(COC(=O)N(C)C)cc2)O[C@@H]2O[C@]3(C)CC[C@H]4[C@H](C)CC[C@@H]1[C@@]24OO3 (some centres undefined) | 296 nM (active) |
